Source: PubChem
An excerpt weighted towards active compounds, which were near 3.8% of everything screened.
FGF22 binding-1: binders of recombinant human FGF22 by thermal shift | SYPRO orange fluorescence; percent of sucrose octasulfate shift, DMSO zero | activity (Tm shift, normalised), % at 9.99 µM | hit rate 1.5% among 340,000 | AID 651658;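 active = mean Tm shift, scaled 0 neutral to 100 positive control, at about 1.3% or above, every replicate too, limit read from the data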
Target sequence (Q9HCT0 whole entry, looked up): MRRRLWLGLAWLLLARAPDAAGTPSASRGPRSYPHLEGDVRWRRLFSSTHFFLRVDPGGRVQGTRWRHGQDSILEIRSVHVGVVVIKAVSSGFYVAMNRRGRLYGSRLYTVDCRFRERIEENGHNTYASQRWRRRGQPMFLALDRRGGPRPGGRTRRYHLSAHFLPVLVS
ADAM10 inh: inhibitors of human ADAM10 | O14672 | recombinant ADAM10, EDANS/DABCYL FRET peptide cleavage, 3 h | inhibition, % at 7 µM | hit rate 0.62% among 370,000 | AID 720582;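 active = inhibition above a per-campaign cutoff equal to the mean of compounds falling between control-based bounds plus 3 SD, cut at about 20% in these data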;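 note: 0% = DMSO wells while the 100% control is not disclosed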
KLK7 zymogen act: proKLK7 (human) activation, primary screen | hit rate 0.9% among 370,000 | P49862 | activation, % at 7 µM | AID 652039 | purified proKLK7, EDANS-DABCYL substrate fluorescence; 100% is mature enzyme control, 0% vehicle;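 active = activation above the mean of all tested compounds plus 3 SD, computed per campaign excluding outliers beyond control limits, cut at about 13% in these data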
Target sequence (P49862 whole entry, looked up): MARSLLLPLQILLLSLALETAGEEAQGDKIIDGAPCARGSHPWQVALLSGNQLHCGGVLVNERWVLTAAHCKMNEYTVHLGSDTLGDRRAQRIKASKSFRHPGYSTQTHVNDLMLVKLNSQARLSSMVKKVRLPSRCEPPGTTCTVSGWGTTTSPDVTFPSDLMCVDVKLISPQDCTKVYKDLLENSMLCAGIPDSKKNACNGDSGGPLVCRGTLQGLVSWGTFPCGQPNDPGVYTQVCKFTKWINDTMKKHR
Ecoli rRNA inh: inhibits bacterial ribosomal RNA function over humanized ribosomes; E. coli WT GFP vs humanized-ribosome RFP mutants, fluorescence, 24 h; stronger effect = lower value; DMSO median 0, no signal -100; GFP signal change (wild-type ribosome), % (no concentration beside the values); hit rate 1.6% among 350,000;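 active = significant combined selectivity score with lowered wild-type GFP, culture density cut under 30%, mutant RFP and density less affected; inactive = any of these conditions unmet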
ADAM17 inh: inhibitors of human ADAM17. P78536. recombinant ADAM17, EDANS/DABCYL FRET peptide cleavage. inhibition, % at 6.95 µM. hit rate 0.83% among 370,000. AID 720648;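 active = inhibition above the mean of compounds lying between control limits plus 3 SD, set per campaign, cut at about 8.5% in these data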;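 note: 0% = DMSO-only wells as the low control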
FGF22 binding-2: binds human FGF22 shifting its melting temperature | shares compounds with FGF22 binding-1 | recombinant FGF22 thermal shift, SYPRO orange fluorescence | thermal shift activity, °C (ΔTm) at 38 µM | hit rate 2% among 1,000 | AID 720646;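 active = fitted rise in melting shift crosses a set limit at or below the top valid dose tested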
SYPRO no-protein: counter-screen for FGF22 binders: compound-only thermal shift, no protein. AID 743019. hit rate 2% among 1,000. shares compounds with FGF22 binding-1. compound-only SYPRO orange thermal shift counter-screen. AC50, µM (highest dose often 38 µM);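 active = rising signal whose fitted curve reaches the 0.54 level within the top valid dose, showing a melting point, actives reach about 13 µM in these data; inactive = the rest, including activity in the opposite direction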; note: value is where the raw curve crosses a fixed level and not half-maximal
Starred values were filed as active, the others as inactive; i = inactive; nt = no result shown; [ ] = another dose, or the depositor's remark.

SMILES	FGF22 binding-1	ADAM10 inh	KLK7 zymogen act	Ecoli rRNA inh	ADAM17 inh	FGF22 binding-2	SYPRO no-protein
O=C(Nc1nc(=O)n(C(=O)C2CC2)s1)c1ccccc1	2.2*	-5	-1	1	-2	-0.028	i
N#C[C@@H]1[C@H](c2ccc(-c3cccnc3)cc2)[C@H](CO)N1C(=O)Nc1ccc(F)cc1	2.7*	nt	nt	-2	nt	0.067[42 µM]	i
CCOC(=O)N1CCc2c(sc(NC(=O)C3COc4ccccc4O3)c2C(N)=O)C1 (stereo unspecified)	29*	-11	0	-15	-2	-0.11	i
O=C(O)C(F)=C(c1ccccc1)c1ccccc1	0	1	1	7	-2	nt	nt
Cc1ccccc1-c1ccccc1[C@H]1[C@@H](CO)N(C(=O)c2ccccc2)[C@H]1C#N	1.7*	nt	nt	4	nt	0.13[42 µM]	i
CC1CN(C(=O)C(C)N2CCN(c3ccccc3Cl)CC2)CC(C)O1 (stereo unspecified)	17*	-7	1	12	-4	-0.014	i
CC(C)NC(=O)Nc1ccc2c(c1)C(=O)N([C@H](C)CO)C[C@H](C)[C@@H](CN(C)C(=O)NC(C)C)O2	1.6*	-1	1	5	4	0.14	i
CCOC(=O)[C@]12CCC=C1N(Cc1cccc3ccccc13)C(=O)[C@H](CC(=O)NCc1cccc3ccccc13)C2	0	-4	0	nt	4	nt	nt
O=C(Nc1ccccc1Cl)N1[C@H](CO)[C@@H]2c3ccccc3NC[C@@H]21	1.6*	nt	nt	-3	nt	0.068	i
COc1ccc(/C=C/c2c(-c3ccc(OC)cc3)oc3ccc(-c4ccc(OC)cc4)cc23)cc1	0	-3	0	8	-4	nt	nt
Cc1ccccc1-n1ncc2c1CC(C)(C)CC2NC(=O)C1CCC1 (stereo unspecified)	1.4*	0	0	3	2	0.088	i
OC[C@H]1[C@@H]2c3ccccc3NC[C@@H]2N1Cc1ccccc1Cl	1.4*	nt	nt	1	nt	0.23[42 µM]	i
Cc1noc(C)c1S(=O)(=O)Nc1ccc2c(c1)C(=O)N([C@@H](C)CO)C[C@@H](C)[C@H](CN(C)CC1CC1)OCCCC[C@H](C)O2	0	nt	nt	2	nt	nt	nt
Oc1ccc(/C=N/N=C/c2ccc(O)c(O)c2)cc1O	1.5*	14	-2	9	3	0.23	10µM*
Nc1n[nH]c(=S)n1/N=C1/C(=O)Nc2ccccc21	1.8*	7	0	5	0	0.05	i
CCOC(=O)C1=C(C)N(C)C(=S)NC1c1ccc(Cl)cc1 (stereo unspecified)	0	-8	0	-20	-3	nt	nt
CC(=O)Nc1ccc(C(=O)N/N=C/c2cc(Br)cc(Br)c2O)cc1	2.8*	-8	0	-12	-1	-0.18	i
COc1ccc(S(=O)(=O)N(C(C)=O)c2ccc(OC(C)=O)c3ccccc23)cc1[N+](=O)[O-]	1.5*	3	0	10	3	-0.014	i
O=C(Nc1cccc(-c2cnc3ccccc3n2)c1)c1ccncc1	1.3*	-3	0	0	-3	0.065	i
CCOC(=O)C1=C(N)OC2=C(C(=O)CC(C)(C)C2)C1c1cccnc1 (stereo unspecified)	nt	4	-1	nt	-1	nt	nt
C[C@@H]1CCCCO[C@H](CN(C)C(=O)Cc2ccccc2)[C@H](C)CN([C@H](C)CO)C(=O)c2cc(NS(=O)(=O)c3ccccc3)ccc2O1	-1	nt	nt	0	nt	nt	nt
CO[C@H]1CN(C)C(=O)c2cc(NS(=O)(=O)CC(F)(F)F)ccc2OC[C@H](C)N(Cc2ccccn2)C[C@H]1C	0	nt	nt	-2	nt	nt	nt
O=C(Nc1cccc2ccccc12)c1cccc([N+](=O)[O-])c1	1.7*	3	0	10	0	0.084	i
Cc1cccc(N2CCN(Cc3cc(=O)n4ccsc4n3)CC2)c1C	nt	-6	0	nt	-4	nt	nt
COc1ccc(/C(N)=N/OC(=O)Cc2ccc(C)cc2)cc1	0	-2	0	6	0	nt	nt
